# Test results published in the supplement of paper PMC6992640.
# Where a name gives a salt, the structure may show the parent alone.
# Test system: UCD52 (cells of a triple-negative basal-like breast cancer xenograft)
# Assay: cell viability of combination (% of vehicle); higher = less cytotoxic
# Conditions: 1 µM; 72 h; partner dose: 10 nM
# Protocol: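 PDX cells were treated for 72 h with each drug at 1 µM plus afatinib (10 nM; 1 µM for WHIM30). Luciferase viability is expressed as percent of vehicle.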
row,SMILES,cell viability of combination
1,Nc1ccn(C2OC(CO)C(O)C2O)c(=O)n1 (stereo not given) [Cytarabine] + CN(C)C/C=C/C(=O)Nc1cc2c(Nc3ccc(F)c(Cl)c3)ncnc2cc1O[C@H]1CCOC1 [Afatinib],65.7
2,CNCCC(Oc1cccc2ccccc12)c1cccs1.Cl (stereo not given) [Duloxetine HCl] + CN(C)C/C=C/C(=O)Nc1cc2c(Nc3ccc(F)c(Cl)c3)ncnc2cc1O[C@H]1CCOC1 [Afatinib],59.8
3,Clc1ccc(C(Cn2ccnc2)OCc2ccc(Sc3ccccc3)cc2)c(Cl)c1.O=[N+]([O-])O (stereo not given) [Fenticonazole Nitrate] + CN(C)C/C=C/C(=O)Nc1cc2c(Nc3ccc(F)c(Cl)c3)ncnc2cc1O[C@H]1CCOC1 [Afatinib],59.9
4,CC(C)(C)NC(=O)C1CC2CCCCC2CN1CC(O)C(Cc1ccccc1)NC(=O)C(CC(N)=O)NC(=O)c1ccc2ccccc2n1.CS(=O)(=O)O (stereo not given) [Saquinavir mesylate] + CN(C)C/C=C/C(=O)Nc1cc2c(Nc3ccc(F)c(Cl)c3)ncnc2cc1O[C@H]1CCOC1 [Afatinib],61.1
5,COC(=O)C12CCC(C)(C)CC1C1C(=O)C=C3C4(C)C=C(C#N)C(=O)C(C)(C)C4CCC3(C)C1(C)CC2 (stereo not given) [Bardoxolone methyl] + CN(C)C/C=C/C(=O)Nc1cc2c(Nc3ccc(F)c(Cl)c3)ncnc2cc1O[C@H]1CCOC1 [Afatinib],47.9
6,CC(C)Nc1cc(-c2c[nH]c(C(=O)NC(CO)c3cccc(Cl)c3)c2)c(Cl)cn1 (stereo not given) + CN(C)C/C=C/C(=O)Nc1cc2c(Nc3ccc(F)c(Cl)c3)ncnc2cc1O[C@H]1CCOC1 [Afatinib],50.5
7,CN1CCN(CCOc2cc(OC3CCOCC3)c3c(Nc4c(Cl)ccc5c4OCO5)ncnc3c2)CC1 [Saracatinib (AZD0530)] + CN(C)C/C=C/C(=O)Nc1cc2c(Nc3ccc(F)c(Cl)c3)ncnc2cc1O[C@H]1CCOC1 [Afatinib],37.9
8,CC1=C(C(=O)OC(C)C)C(c2cccc([N+](=O)[O-])c2)C(C(=O)OC2CN(C(c3ccccc3)c3ccccc3)C2)=C(N)N1 (stereo not given) [Azelnidipine] + CN(C)C/C=C/C(=O)Nc1cc2c(Nc3ccc(F)c(Cl)c3)ncnc2cc1O[C@H]1CCOC1 [Afatinib],52.3
9,CCN1CCN(Cc2ccc(Nc3ncc(F)c(-c4cc(F)c5nc(C)n(C(C)C)c5c4)n3)nc2)CC1.CS(=O)(=O)O + CN(C)C/C=C/C(=O)Nc1cc2c(Nc3ccc(F)c(Cl)c3)ncnc2cc1O[C@H]1CCOC1 [Afatinib],40.5
10,CN(C)CC=CC(=O)Nc1cc2c(Nc3ccc(F)c(Cl)c3)ncnc2cc1OC1CCOC1.O=C(O)C=CC(=O)O.O=C(O)C=CC(=O)O (stereo not given) [Afatinib dimaleate] + CN(C)C/C=C/C(=O)Nc1cc2c(Nc3ccc(F)c(Cl)c3)ncnc2cc1O[C@H]1CCOC1 [Afatinib],24.5
11,CO[C@H]1/C=C/O[C@@]2(C)Oc3c(C)c(O)c4c(O)c(c(/C=N/N5CCN(C6CCCC6)CC5)c(O)c4c3C2=O)NC(=O)/C(C)=C\C=C\[C@H](C)[C@H](O)[C@@H](C)[C@@H](O)[C@@H](C)[C@H](OC(C)=O)[C@@H]1C [Rifapentine] + CN(C)C/C=C/C(=O)Nc1cc2c(Nc3ccc(F)c(Cl)c3)ncnc2cc1O[C@H]1CCOC1 [Afatinib],72.2
12,CC(C)N=c1cc2n(-c3ccc(Cl)cc3)c3ccccc3nc-2cc1Nc1ccc(Cl)cc1 [Clofazimine] + CN(C)C/C=C/C(=O)Nc1cc2c(Nc3ccc(F)c(Cl)c3)ncnc2cc1O[C@H]1CCOC1 [Afatinib],69.6
13,O=C(NN=Cc1ccc([N+](=O)[O-])o1)c1ccc(O)cc1 [Nifuroxazide] + CN(C)C/C=C/C(=O)Nc1cc2c(Nc3ccc(F)c(Cl)c3)ncnc2cc1O[C@H]1CCOC1 [Afatinib],79.4
14,COCCn1c2c([n+](Cc3cnccn3)c1C)C(=O)c1ccccc1C2=O.[Br-] + CN(C)C/C=C/C(=O)Nc1cc2c(Nc3ccc(F)c(Cl)c3)ncnc2cc1O[C@H]1CCOC1 [Afatinib],15.2
15,COc1cc2ncnc(Nc3ccc(F)c(Cl)c3)c2cc1NC(=O)C=CCN1CCCCC1 + CN(C)C/C=C/C(=O)Nc1cc2c(Nc3ccc(F)c(Cl)c3)ncnc2cc1O[C@H]1CCOC1 [Afatinib],33
16,COc1ncc(-c2ccc3nccc(-c4ccnnc4)c3c2)cc1NS(=O)(=O)c1ccc(F)cc1F + CN(C)C/C=C/C(=O)Nc1cc2c(Nc3ccc(F)c(Cl)c3)ncnc2cc1O[C@H]1CCOC1 [Afatinib],15.8
17,Cl.Cl.Fc1ccc(C(c2ccc(F)cc2)N2CCN(CC=Cc3ccccc3)CC2)cc1 [Flunarizine 2HCl] + CN(C)C/C=C/C(=O)Nc1cc2c(Nc3ccc(F)c(Cl)c3)ncnc2cc1O[C@H]1CCOC1 [Afatinib],77
18,COc1cc2c(Nc3ccc(Br)cc3F)ncnc2cc1OCC1CCN(C)CC1 [Vandetanib (ZD6474)] + CN(C)C/C=C/C(=O)Nc1cc2c(Nc3ccc(F)c(Cl)c3)ncnc2cc1O[C@H]1CCOC1 [Afatinib],36.2
19,Nc1ncn(C2OC(CO)C(O)C2O)c(=O)n1 (stereo not given) [5-Azacytidine] + CN(C)C/C=C/C(=O)Nc1cc2c(Nc3ccc(F)c(Cl)c3)ncnc2cc1O[C@H]1CCOC1 [Afatinib],58.5
20,Cl.Clc1ccccc1CN1CCc2sccc2C1 [Ticlopidine HCl] + CN(C)C/C=C/C(=O)Nc1cc2c(Nc3ccc(F)c(Cl)c3)ncnc2cc1O[C@H]1CCOC1 [Afatinib],75.9

row,SMILES,cell viability of combination
1,Br.Cc1ccc(Sc2ccccc2N2CCNCC2)c(C)c1 + CN(C)C/C=C/C(=O)Nc1cc2c(Nc3ccc(F)c(Cl)c3)ncnc2cc1O[C@H]1CCOC1 [Afatinib],55.4
2,Clc1ccc(C(Cn2ccnc2)OCc2c(Cl)cccc2Cl)c(Cl)c1.O=[N+]([O-])O (stereo not given) [Isoconazole nitrate] + CN(C)C/C=C/C(=O)Nc1cc2c(Nc3ccc(F)c(Cl)c3)ncnc2cc1O[C@H]1CCOC1 [Afatinib],78.3
3,COc1cccc2c1C(=O)c1c(O)c3c(c(O)c1C2=O)CC(O)(C(=O)CO)CC3OC1CC(N)C(O)C(C)O1.Cl (stereo not given) [Epirubicin HCl] + CN(C)C/C=C/C(=O)Nc1cc2c(Nc3ccc(F)c(Cl)c3)ncnc2cc1O[C@H]1CCOC1 [Afatinib],28
4,COc1cc2nccc(Oc3ccc(NC(=O)C4(C(=O)Nc5ccc(F)cc5)CC4)cc3)c2cc1OC.O=C(O)CC(O)C(=O)O [Cabozantinib malate (XL184)] + CN(C)C/C=C/C(=O)Nc1cc2c(Nc3ccc(F)c(Cl)c3)ncnc2cc1O[C@H]1CCOC1 [Afatinib],64.7
5,CN1CCN(CCCN2c3ccccc3Sc3ccc(C(F)(F)F)cc32)CC1.Cl.Cl [Trifluoperazine 2HCl] + CN(C)C/C=C/C(=O)Nc1cc2c(Nc3ccc(F)c(Cl)c3)ncnc2cc1O[C@H]1CCOC1 [Afatinib],73.1
6,CNCCCC12CCC(c3ccccc31)c1ccccc12.Cl [Maprotiline HCl] + CN(C)C/C=C/C(=O)Nc1cc2c(Nc3ccc(F)c(Cl)c3)ncnc2cc1O[C@H]1CCOC1 [Afatinib],61.4
7,COC1=C(OC)C(=O)C(CCCCCCCCCCO)=C(C)C1=O [Idebenone] + CN(C)C/C=C/C(=O)Nc1cc2c(Nc3ccc(F)c(Cl)c3)ncnc2cc1O[C@H]1CCOC1 [Afatinib],62.7
8,CNC(=O)c1cc(Oc2ccc(NC(=O)Nc3ccc(Cl)c(C(F)(F)F)c3)cc2)ccn1.Cc1ccc(S(=O)(=O)O)cc1 [Sorafenib Tosylate] + CN(C)C/C=C/C(=O)Nc1cc2c(Nc3ccc(F)c(Cl)c3)ncnc2cc1O[C@H]1CCOC1 [Afatinib],42.3
9,COc1cc(C(=O)O)ccc1NC(=O)C1NC(CC(C)(C)C)C(C#N)(c2ccc(Cl)cc2F)C1c1cccc(Cl)c1F (stereo not given) + CN(C)C/C=C/C(=O)Nc1cc2c(Nc3ccc(F)c(Cl)c3)ncnc2cc1O[C@H]1CCOC1 [Afatinib],60.4
10,CN(C)c1ccc(C(=C2C=CC(=[N+](C)C)C=C2)c2ccc(N(C)C)cc2)cc1.[Cl-] [Crystal Violet] + CN(C)C/C=C/C(=O)Nc1cc2c(Nc3ccc(F)c(Cl)c3)ncnc2cc1O[C@H]1CCOC1 [Afatinib],41
11,COc1nc2ccc(Br)cc2cc1[C@@H](c1ccccc1)[C@@](O)(CCN(C)C)c1cccc2ccccc12 [Bedaquiline fumarate] + CN(C)C/C=C/C(=O)Nc1cc2c(Nc3ccc(F)c(Cl)c3)ncnc2cc1O[C@H]1CCOC1 [Afatinib],91.2
12,CC1(C)Cc2c(-c3ccccc3)c(-c3ccc(Cl)cc3)c(CC(=O)O)n2C1 [Licofelone] + CN(C)C/C=C/C(=O)Nc1cc2c(Nc3ccc(F)c(Cl)c3)ncnc2cc1O[C@H]1CCOC1 [Afatinib],72.7
13,CNC(=O)c1cc(Oc2ccc(NC(=O)Nc3ccc(Cl)c(C(F)(F)F)c3)cc2)ccn1 [Sorafenib] + CN(C)C/C=C/C(=O)Nc1cc2c(Nc3ccc(F)c(Cl)c3)ncnc2cc1O[C@H]1CCOC1 [Afatinib],52.2
14,COc1cc2c(Oc3ccc(NC(=O)C4(C(=O)Nc5ccc(F)cc5)CC4)cc3F)ccnc2cc1OCCCN1CCOCC1 + CN(C)C/C=C/C(=O)Nc1cc2c(Nc3ccc(F)c(Cl)c3)ncnc2cc1O[C@H]1CCOC1 [Afatinib],28.5
15,CC(C)(C)c1ccc(C(=O)CCCN2CCC(OC(c3ccccc3)c3ccccc3)CC2)cc1 [Ebastine] + CN(C)C/C=C/C(=O)Nc1cc2c(Nc3ccc(F)c(Cl)c3)ncnc2cc1O[C@H]1CCOC1 [Afatinib],70.1
16,CCN(CC)CCCC(C)Nc1ccnc2cc(Cl)ccc12.O=P(O)(O)O.O=P(O)(O)O (stereo not given) [Chloroquine diphosphate] + CN(C)C/C=C/C(=O)Nc1cc2c(Nc3ccc(F)c(Cl)c3)ncnc2cc1O[C@H]1CCOC1 [Afatinib],48.5
17,CCOC(=O)C1=C(COCCN)NC(C)=C(C(=O)OC)C1c1ccccc1Cl.O=S(=O)(O)c1ccccc1 (stereo not given) [Amlodipine Besylate] + CN(C)C/C=C/C(=O)Nc1cc2c(Nc3ccc(F)c(Cl)c3)ncnc2cc1O[C@H]1CCOC1 [Afatinib],83.6
18,CC(NCCCc1cccc(C(F)(F)F)c1)c1cccc2ccccc12.Cl (stereo not given) [Cinacalcet HCl] + CN(C)C/C=C/C(=O)Nc1cc2c(Nc3ccc(F)c(Cl)c3)ncnc2cc1O[C@H]1CCOC1 [Afatinib],67.7
19,CC(C)(C)Cn1c(N)nc2ccc(-c3[nH]c(C(C)(C)C)nc3-c3ccc(F)cc3)nc21.CS(=O)(=O)O.CS(=O)(=O)O + CN(C)C/C=C/C(=O)Nc1cc2c(Nc3ccc(F)c(Cl)c3)ncnc2cc1O[C@H]1CCOC1 [Afatinib],30.3
20,CCCCc1oc2ccc(NS(C)(=O)=O)cc2c1C(=O)c1ccc(OCCCN(CCCC)CCCC)cc1 [Dronedarone] + CN(C)C/C=C/C(=O)Nc1cc2c(Nc3ccc(F)c(Cl)c3)ncnc2cc1O[C@H]1CCOC1 [Afatinib],57.7
